The panel holds about 79,000 compounds, 15% with a hit somewhere; the sample as a whole holds those more often. Calls of active or inactive are those of the source. Rule as the data show it: active = growth inhibition above about 70%; inactive = the rest.
Columns and labels:
[1] = NCI Yeast Anticancer Drug Screen. Data for the rad50 strain (AID 155);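 also: 0% = growth of vehicle-only cultures of the same strain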; conditions: S. cerevisiae rad50 strain growth inhibition; at 50.0 µM; active compounds read high
In short: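 Readout: growth inhibition relative to vehicle-treated cultures. Compound exposure was carried out in a genetically defined yeast strain deficient in DNA damage repair.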

[2] = NCI Yeast Anticancer Drug Screen. Data for the mec2-1 strain (AID 157); conditions: S. cerevisiae mec2-1 strain, at 50.0 µM, active compounds read high
In short: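 Vehicle-treated cultures served as reference for growth inhibition of compound-exposed mec2-1 yeast.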

[3] = NCI Yeast Anticancer Drug Screen. Data for the sgs1 mgt1 strain (AID 161);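 also: 0% = growth of cultures given vehicle only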; conditions: S. cerevisiae sgs1 mgt1 strain, at 50.0 µM, active compounds read high
In short: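 Genetically altered yeast, compound exposure, growth inhibition relative to vehicle.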

[4] = NCI Yeast Anticancer Drug Screen. Data for the cln2 rad14 strain (AID 165);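 also: 0% = growth equal to vehicle treated cultures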; conditions: S. cerevisiae cln2 rad14 strain, at 50.0 µM, active compounds read high
In short: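 Each compound was tested on cln2 rad14 yeast. Inhibition of growth was calculated against vehicle-exposed controls.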

[5] = NCI Yeast Anticancer Drug Screen. Data for the bub3 strain (AID 167); conditions: S. cerevisiae bub3 mutant strain, at 50.0 µM, active compounds read high
In short: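 Readout: yeast growth inhibition, expressed relative to vehicle-only wells. The test organism is a mutant strain from a panel with lesions in DNA repair or checkpoint genes.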

[6] = NCI Yeast Anticancer Drug Screen. Data for the mlh1 rad18 strain (AID 175); conditions: S. cerevisiae mlh1 rad18 strain growth inhibition; at 50.0 µM; active compounds read high
In short: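 Vehicle-treated cultures served as the reference for growth inhibition in a yeast strain carrying DNA damage repair alterations exposed to each compound.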

Measured: growth inhibition

CCOC(CCNCC(OCC)OCC)OCC
inactive: [1] -46.5% | [2] -56.2% | [3] -29.4% | [4] -11.1% | [5] -4.8% | [6] -22.4%

O=C(O)CC1CC2CC(=O)C1C2 (stereo unspecified)
inactive: [1] -28.1% | [2] -30.7% | [3] -14.7% | [4] -1.2% | [5] -23.6% | [6] 12.2%

Cc1ccccc1/C=N\N=C\c1ccco1
inactive: [1] -0.5% | [2] -6.5% | [3] -5.25% | [4] -10.7% | [5] 18.1% | [6] 44.6%

COc1ccccc1NC(=O)OCc1ccco1
inactive: [1] 2.55% | [2] -6.9% | [3] 28.6% | [4] -65.2% | [5] 3.35% | [6] 6.85%

Cc1ccc(NC(=O)Nc2cccc(C(F)(F)F)c2)cc1NC(=O)Nc1cccc(C(F)(F)F)c1
inactive: [1] 2.75% | [2] 15% | [3] 31.9% | [4] 23.7% | [5] -6.6% | [6] 29.6%

C=NC1CCCCC1
inactive: [1] 0.95% | [2] -3.75% | [3] -10.6% | [4] 2% | [5] 14.7% | [6] 3.75%

NC(CSSCC(N)=NCC12CC3CC(CC(C3)C1)C2)=NCC12CC3CC(CC(C3)C1)C2
active: [1] 99.4% | [2] 99.5% | [3] 99.5% | [4] 97.4% | [5] 98.8% | [6] 99.2%

CCCNC1CC(n2cc(C)c(=O)[nH]c2=O)OC1CO (stereo unspecified)
inactive: [1] -11.4% | [2] -7.85% | [3] -25.3% | [4] -14.7% | [5] -31.8% | [6] -26.8%

CCCCCC1(C=O)C(=O)NC(=O)N1C (stereo unspecified)
inactive: [1] 2.25% | [2] -5.45% | [3] -1.45% | [4] -0.45% | [5] -0.05% | [6] -8.2%

N#CC(=S)N(C(=O)c1ccc(Cl)cc1)c1ccccc1Cl
inactive: [1] -1.4% | [2] 28.6% | [3] 12.6% | [4] -18.9% | [5] 45.5% | [6] 24.9%

COc1ccc2c(c1)c(CO)c(CO)c[n+]2[O-]
inactive: [1] 11.7% | [2] 3.1% | [3] 16% | [4] 2.75% | [5] 11.8% | [6] 6.15%

CN(C)Cc1nsc(N(C)C)n1
inactive: [1] -4.9% | [2] -9.1% | [3] -34.2% | [4] -50% | [5] -19.1% | [6] -13.2%

O=C(NNC(=S)S)c1ccncc1
inactive: [1] 7.5% | [2] 2.4% | [3] -1.2% | [4] -8.95% | [5] 11.7% | [6] 21.9%

C[N+](C)(C)CCCCCC[N+](C)(C)C
inactive: [1] -31.8% | [2] -15.6% | [3] -22.9% | [4] -14.2% | [5] -31.7% | [6] -30.2%

Cc1[nH]c2ccc(C(=O)NN)cc2c1CC(=O)NN
inactive: [1] 12.2% | [2] 8.45% | [3] 14.8% | [4] -23.1% | [5] 6.55% | [6] 25.1%

COc1ccc(N2C(=O)C3c4[nH]c5ccccc5c4C4CC(C)CC(C)C4C3C2=O)cc1 (stereo unspecified)
inactive: [1] 53% | [2] 0.65% | [3] 8.85% | [4] -25.2% | [5] 41% | [6] 14.7%

O=c1[nH]nc(Cc2ccccc2)n1/N=C/c1cccnc1
inactive: [1] 28.8% | [2] 30.9% | [3] 37% | [4] 35.7% | [5] 30.2% | [6] 45.6%

Cc1ccc(SCc2cn(C3OC(CO)C(O)C3O)c(=O)[nH]c2=O)cc1 (stereo unspecified)
inactive: [1] 25.3% | [2] 20.4% | [3] 12.9% | [4] 22.6% | [5] -1.4% | [6] 12.2%

CN1CCOc2c1cnn(CCO)c2=O
inactive: [1] -52.2% | [2] -15.4% | [3] -22.4% | [4] -10.4% | [5] -4.2% | [6] -7.6%

Cc1nn(-c2ccccc2)c(=O)n2c1nc1ccccc12
inactive: [1] -2% | [2] -9.5% | [3] 20.9% | [4] -43.1% | [5] 26.8% | [6] 11.9%

COc1ccccc1/C=N/Nc1nnc2c3ccccc3c3ncccc3c2n1
inactive: [1] -28.8% | [2] -45.8% | [3] -22.5% | [4] -10.8% | [5] -8.55% | [6] -34%

CN(C)c1nc(N(C)C)n2c(-c3ccccc3[N+](=O)[O-])nnc2n1
inactive: [1] 48.3% | [2] 18.4% | [3] 22% | [4] 23.4% | [5] 13.3% | [6] 33.4%

CCN(CC)C(=O)C1CCN(CCC(=O)Nc2ccccc2)CC1
inactive: [1] 8.4% | [2] -7.6% | [3] 12.9% | [4] -16.1% | [5] 5.15% | [6] 7.15%

O=C(NO)/C(CC(=O)c1ccc(O)cc1O)=N\O
inactive: [1] 4.05% | [2] -5.5% | [3] -8.65% | [4] -0.7% | [5] -11.2% | [6] 16.9%

NC(N)=Nc1cccc2ccccc12
inactive: [1] -1.45% | [2] 0.85% | [3] -5.65% | [4] -12.8% | [5] -0.45% | [6] -5.15%

CCCOc1ccccc1C(=O)N1CCOCC1
inactive: [1] 25% | [2] -0.25% | [3] 7.8% | [4] 16.1% | [5] 8.8% | [6] 15.8%

CCCCC(CC)COS(=O)(=O)O (stereo unspecified)
inactive: [1] -16.3% | [2] 2.25% | [3] -30.9% | [4] -42% | [5] -27% | [6] -42%

COc1ccc2ccc3[nH]c4c(C)cnc(NCCCN(C)C)c4c3c2c1
inactive: [1] 34.8% | [2] 43.2% | [3] 55.9% | [4] 18.9% | [5] 45.9% | [6] 29.1%

COc1ccc(OC)c(C(=O)C=C(C(F)(F)F)C(F)(F)F)c1
inactive: [1] -7.65% | [2] -0.95% | [3] -3.8% | [4] -41.6% | [5] -9.3% | [6] 58.9%

CC(=O)O[C@H]1CC[C@@]2(C)[C@@H](CC[C@@H]3[C@@H]2CC[C@]2(C)[C@@H](C(=O)CCC(F)(F)F)CC[C@@H]32)C1
inactive: [1] 16.9% | [2] 20.9% | [3] 33.6% | [4] 23.3% | [5] 0.15% | [6] 18.9%

O=c1[nH][nH]c(=O)c2c1ncn2Cc1ccccc1
inactive: [1] 34.9% | [2] -17% | [3] 1.7% | [4] -49.5% | [5] -14.9% | [6] -25.5%

CCOC(=O)C(OC(C)=O)(C(=O)OCC)C(O)c1cccnc1 (stereo unspecified)
inactive: [1] 15.1% | [2] -2.25% | [3] 16.3% | [4] -37.5% | [5] 8% | [6] -1.05%

CCCC(C)(C)O
inactive: [1] 2.15% | [2] 9.15% | [3] 22.1% | [4] -21.3% | [5] 10.4% | [6] -3.65%

CCOC(=O)C(C)Oc1ccc(Cn2ccnn2)cc1 (stereo unspecified)
inactive: [1] -20.1% | [2] -1.25% | [3] 15.9% | [4] -4.05% | [5] 3.1% | [6] 6.25%

CC1(C)C=CC(=NO)C=C1
inactive: [1] -4.65% | [2] 2.65% | [3] -5.95% | [4] 6.45% | [5] 8.4% | [6] 6.7%

CN(C=O)c1ccc2c(c1)C(=O)c1ccccc1-2
inactive: [1] 11.7% | [2] 2.1% | [3] 0.1% | [4] 4.2% | [5] -0.3% | [6] 9.55%

CC(C(c1ccccc1)C(Br)C(=O)c1ccccc1)[N+](=O)[O-] (stereo unspecified)
active: [1] 96.5% | [2] 93.2% | [3] 95% | [4] 87.3% | [5] 96.5% | [6] 94.7%

N#CNC1=C(C#N)C(c2ccccc2)CC(=O)N1 (stereo unspecified)
inactive: [1] 4.35% | [2] 25.5% | [3] 24.9% | [4] 0% | [5] -0.4% | [6] 10.2%

CNC(=S)c1ccc(Cl)cc1
inactive: [1] 12.3% | [2] -20.6% | [3] -15.1% | [4] -29.8% | [5] -2.05% | [6] 11.3%

O=c1[nH]c(Nc2cccc(Br)c2)nc2nc[nH]c12
inactive: [1] -53.2% | [2] -8.65% | [3] -23.9% | [4] -45.4% | [5] -5.9% | [6] -37.5%

Cc1ccc(N=C(N)NC#N)cc1
inactive: [1] -11.9% | [2] -46% | [3] -27.1% | [4] 16.6% | [5] -34% | [6] -7.75%

Reference: PubChem BioAssay (NCI)
